For test [1], the target named is KiSS-1 receptor (Homo sapiens) (UniProt Q969F8). Put plainly: Human kisspeptin (KISS1R) small molecule agonists, calcium flux assay in KISS1R-HEK293 cells (AID 1920064; active = well fitted activation curve with a large enough effect in the repeat runs). The gist of the method:
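HEK293 cells stably expressing human KISS1R were plated 18 h at 37 °C, loaded with calcium dye for 1 h at 37 °C, then given compound by pin tool. Fluorescence (Ex/Em 480/540) was read kinetically for 3 min.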
Background: Calcium flux is commonly read through the fluorescence of an indicator in the cells.

The nature of test [2]: G protein-coupled receptor (GPCR) small molecule agonists, calcium flux assay: HEK293 wild type cell line counter screen (AID 1920065). The gist of the method:
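Cells were plated and cultured 18 h at 37 C/5% CO2, then loaded with calcium dye for 1 h at 37 C. Compounds in DMSO were pin-transferred in agonist mode, and fluorescence (Ex/Em 480/540) was read kinetically for 3 min at 1 s intervals.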

Test [3] can be described thus: p53 small molecule agonists, cell-based qHTS assay with human liver microsomes (AID 1963577).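 Note: p53 response element beta-lactamase reporter cells with liver microsomes plus NADPH.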 The gist of the method: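 p53RE-bla cells; 5 h settle, 37 C/5% CO2; cpd + HLM 0.5 mg/mL + NADPH 0.5 mg/mL (final); 16 h 37 C; LiveBLAzer 2 h RT dark; fluorescence readout.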
A general note: Quantitative high-throughput screening tests each substance at several concentrations.

The nature of test [4]: p53 small molecule agonists, cell-based qHTS assay with rat liver microsomes (AID 1963578). Note: potency is the fitted concentration of half-maximal effect. The gist of the method:
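Rat liver microsome activation: microsomes 0.5 mg/mL, NADPH 0.5 mg/mL final; p53RE-bla cells, 16 h 37 C; LiveBLAzer readout, 2 h RT dark.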

The nature of test [5]: p53 small molecule agonists, cell-based qHTS assay with human liver microsomes: qHTS cell viability counter screen (AID 1963579). Note: nearly all actives have a fitted effect of over 45% in size. The gist of the method:
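Luminescent CellTiter-Glo read-out, 30 min at room temperature, gauged cytotoxicity in p53RE-bla cells exposed 16 h at 37 C to DMSO-dissolved compounds with metabolic activation by human liver microsomes and NADPH, each 0.5 mg/mL final.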

A short description of test [6]: p53 small molecule agonists, cell-based qHTS assay with rat liver microsomes: qHTS cell viability counter screen (AID 1963580). Note: nearly all actives have a fitted effect of over 45% in size. The gist of the method: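 Intracellular ATP, by CellTiter-Glo luminescence, defines viability. HCT-116 p53RE-bla cells, 4,000 per well, were compound-treated in the presence of rat liver microsomes and NADPH for 16 h at 37 C.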
A short description of test [7]: p53 small molecule agonists, cell-based qHTS assay: qHTS cell viability counter screen (AID 1963581). Note: nearly all actives have a fitted effect of over 45% in size. The gist of the method: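 p53RE-bla HCT-116 cells were exposed to compounds for 16 h at 37 C; after the beta-lactamase FRET read in the same wells, CellTiter-Glo was added and luminescence (intracellular ATP) read after 30 min at room temperature.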
A short description of test [8]: p53 small molecule agonists, cell-based qHTS assay (AID 1963582; active = well fitted activation curve with a large enough effect in the signal ratio in the repeat runs, not every such curve was filed as active; the % refers to the signal ratio). The essentials:
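p53RE-bla beta-lactamase reporter cells rested 5 h at 37 C/5% CO2, then received compounds in DMSO by pin transfer and were incubated 16 h at 37 C. LiveBLAzer B/G FRET substrate was loaded for 2 h at room temperature before fluorescence reading.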

For test [9], the target named is 5-hydroxytryptamine receptor 2A (Homo sapiens) (UniProt P28223). Put plainly: 5-hydroxytryptamine receptor 2A (HTR2A) small molecule antagonists, cell-based qHTS assay (AID 1963586). Note: nearly all actives have a fitted effect of over 45% in size. The essentials: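 Antagonist-mode intracellular calcium assay: DOI (4 nM) added after 5 min compound pre-incubation at room temperature to dye-loaded HTR2A-CHO cells. Fluorescence followed for 3 min, sampled every second.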
5-hydroxytryptamine receptor 2A (Homo sapiens), sequence (P28223 whole entry, looked up): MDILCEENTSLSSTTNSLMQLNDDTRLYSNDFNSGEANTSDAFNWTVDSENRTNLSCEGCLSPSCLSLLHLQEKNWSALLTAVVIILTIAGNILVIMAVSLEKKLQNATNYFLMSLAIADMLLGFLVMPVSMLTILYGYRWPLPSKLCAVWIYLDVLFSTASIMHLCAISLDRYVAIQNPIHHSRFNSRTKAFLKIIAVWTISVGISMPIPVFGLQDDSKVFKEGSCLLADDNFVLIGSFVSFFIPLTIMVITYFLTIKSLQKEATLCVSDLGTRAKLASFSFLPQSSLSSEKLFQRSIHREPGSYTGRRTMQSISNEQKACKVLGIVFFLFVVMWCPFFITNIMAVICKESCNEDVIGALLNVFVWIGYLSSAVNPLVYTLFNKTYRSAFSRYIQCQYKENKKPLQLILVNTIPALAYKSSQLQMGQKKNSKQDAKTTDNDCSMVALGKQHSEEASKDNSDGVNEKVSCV

For test [10] the target is unchanged. Kind of test: 5-hydroxytryptamine receptor 2A (HTR2A) small molecule agonists, cell-based qHTS assay (AID 1963587). Note: nearly all actives have a fitted effect of over 30% in size. The essentials: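 Kinetic calcium-flux fluorescence (2 min, 1 sec intervals) after compound addition in agonist mode. HTR2A-CHO cells were cultured 18 h, then dye-loaded 1 h at 37 C.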
Test [11] addresses Muscarinic acetylcholine receptor M1 (Homo sapiens) (UniProt P11229). Put plainly: Cholinergic receptor muscarinic 1 (CHRM1) small molecule antagonists, cell-based qHTS assay (AID 1963588). Note: nearly all actives have a fitted effect of over 40% in size. The gist of the method:
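CHRM1-CHO calcium-flux assay, antagonist mode. Cells were seeded 18 h, dye-loaded 1 h at 37 C and given compound for 5 min at RT, then acetylcholine was added at 50nM. FDSS fluorescence was read 3 min; 15 concentrations, three runs.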

Test [12] has the same target. Put plainly: Cholinergic receptor muscarinic 1 (CHRM1) small molecule agonists, cell-based qHTS assay (AID 1963589). Note: nearly all actives have a fitted effect of over 35% in size. The gist of the method:
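CHO cells stably expressing human CHRM1, seeded 18 h at 37 C/5% CO2, dye-loaded 1 h at 37 C, then given compound in agonist mode; intracellular calcium fluorescence read kinetically at 1 s intervals. Fifteen concentrations, three independent runs.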

The nature of test [13]: cAMP Responsive Elements (CRE) small molecule agonists, cell-based qHTS assay (AID 1963590). The gist of the method: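 CRE-bla HEK 293T cells in DMEM with 10% dialyzed FBS, NEAA, pyruvate and 25 mM HEPES were plated 18 h at 37 C/5% CO2, then exposed to compounds in DMSO for 3 h before LiveBLAzer B/G FRET substrate addition.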
Test [14] is described as follows: cAMP Responsive Elements (CRE) small molecule antagonists, cell-based qHTS assay (AID 1963591; active = well fitted inhibition curve with a large enough effect in the signal ratio in the repeat runs, not every such curve was filed as active; the % refers to the signal ratio). The essentials: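 CRE-bla HEK293T cells were plated 18 h at 37 °C/5% CO2, pinned with compound in DMSO, then stimulated with NKH477 at 0.25 uM final for 3 h. LiveBLAzer B/G FRET substrate was added and plates incubated 2 h at room temperature.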
In test [15] the target is Beta-2 adrenergic receptor (Homo sapiens) (UniProt P07550). Kind of test: Adrenergic beta2 receptor (ADRB2) small molecule antagonists, cell-based qHTS assay (AID 1963592). Note: series mostly up to about 92 µM; nearly all actives have a fitted effect of over 50% in size. The gist of the method: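 Cells (CHO, stable ADRB2 overexpression) incubated 18-20hr at 37C; compounds added from DMSO; agonist mix (1nM isoproterenol, 100uM IBMX, 25uM Ro-20-1724) added; 0.5hr RT; d2-cAMP and anti-cAMP-cryptate added; 1hr RT; 665/615 nm read.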
Beta-2 adrenergic receptor (Homo sapiens), sequence (P07550 whole entry, looked up): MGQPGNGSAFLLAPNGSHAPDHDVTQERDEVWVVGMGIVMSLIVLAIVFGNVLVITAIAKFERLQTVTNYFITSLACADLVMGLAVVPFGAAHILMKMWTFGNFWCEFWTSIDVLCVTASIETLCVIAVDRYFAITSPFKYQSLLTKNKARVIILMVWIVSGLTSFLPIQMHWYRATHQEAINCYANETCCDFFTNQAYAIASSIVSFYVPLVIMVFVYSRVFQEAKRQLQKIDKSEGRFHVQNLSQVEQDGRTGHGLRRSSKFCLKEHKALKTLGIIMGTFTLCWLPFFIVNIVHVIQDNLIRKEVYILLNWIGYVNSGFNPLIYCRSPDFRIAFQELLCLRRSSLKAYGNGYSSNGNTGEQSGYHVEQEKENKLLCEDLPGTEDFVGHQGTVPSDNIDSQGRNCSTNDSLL

Test [16] has the same target. Kind of test: Adrenergic beta2 receptor (ADRB2) small molecule agonists, cell-based qHTS assay (AID 1963593).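 Note: CHO cells stably overexpressing human ADRB2.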 The gist of the method: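 CHO cells stably over-expressing ADRB2 were plated overnight at 37C, then dosed with compounds plus a stimulation mix containing 100uM IBMX and 25uM Ro-20-1724 for 0.5hr at room temperature. cAMP was measured by HTRF competition, 1hr.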

The target in test [17] is D(2) dopamine receptor (Homo sapiens) (UniProt P14416). Kind of test: Dopamine D2 receptor (DRD2) small molecule agonists, cell-based qHTS assay (AID 1963594). Note: nearly all actives have a fitted effect of over 35% in size. The gist of the method: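 cAMP accumulation in DRD2-HEK293 cells measured by HTRF after 1 h detection; compounds added 10 min before NKH477 (200nM […]) forskolin-analogue stimulation, 30 min at room temperature, with Ro20-1724 present at 0.1 mM final.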
D(2) dopamine receptor (Homo sapiens), sequence (P14416 whole entry, looked up): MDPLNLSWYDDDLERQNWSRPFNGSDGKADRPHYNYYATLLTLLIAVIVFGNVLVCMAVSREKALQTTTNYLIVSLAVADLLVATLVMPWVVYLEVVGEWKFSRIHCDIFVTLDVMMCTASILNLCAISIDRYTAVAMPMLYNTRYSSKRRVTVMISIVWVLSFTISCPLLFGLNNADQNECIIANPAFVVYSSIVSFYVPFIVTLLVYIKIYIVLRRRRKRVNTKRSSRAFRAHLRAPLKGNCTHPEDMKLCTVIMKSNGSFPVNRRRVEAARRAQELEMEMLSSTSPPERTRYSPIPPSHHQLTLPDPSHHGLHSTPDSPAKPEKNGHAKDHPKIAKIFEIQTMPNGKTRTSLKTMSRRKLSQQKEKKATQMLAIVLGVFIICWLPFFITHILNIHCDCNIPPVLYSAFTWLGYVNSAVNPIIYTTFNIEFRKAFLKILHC

The target is the same in test [18]. Put plainly: Dopamine D2 receptor (DRD2) small molecule antagonists, cell-based qHTS assay (AID 1963595; active = well fitted inhibition curve with a large enough effect in the signal ratio in the repeat runs, with a control signal flat; the % refers to the signal ratio). The essentials:
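DRD2-HEK293; 0.1 mM Ro20-1724; cpd 10 min RT; NKH477 200 nM + quinpirole 12 nM, 30 min RT; HTRF cAMP (cAMP-d2/anti-cAMP cryptate), 665/620 nm ratio after 1 h.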

Test [19] concerns the target Gonadotropin-releasing hormone receptor (Homo sapiens) (UniProt P30968). Put plainly: Human gonadotropin-releasing hormone receptor (GnRHR) small molecule agonists, calcium flux assay in GnRHR-HEK293 cells (AID 1920063). Note: nearly all actives have a fitted effect of over 35% in size. The essentials:
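HEK293 cells stably expressing human GnRHR were plated 18 h at 37 °C, loaded with calcium dye 1 h at 37 °C, then given compound in agonist mode; fluorescence (Ex/Em 480/540) read kinetically for 3 min at 1 s intervals.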

Test [20] can be described thus: Nuclear factor erythroid 2-related factor 2/antioxidant responsive element (Nrf2/ARE) small molecule agonists: luciferase reporter gene qHTS assay in human keratinocytes (AID 1919969). Note: nearly all actives have a fitted effect of over 35% in size.

Molecules are shown by their SMILES. Results filed as inconclusive are left out. Calls of active or inactive are those of the source. Unless noted, calls come from the whole dose curve.

Muscarinic acetylcholine receptor M1 (Homo sapiens), sequence (P11229 whole entry, looked up): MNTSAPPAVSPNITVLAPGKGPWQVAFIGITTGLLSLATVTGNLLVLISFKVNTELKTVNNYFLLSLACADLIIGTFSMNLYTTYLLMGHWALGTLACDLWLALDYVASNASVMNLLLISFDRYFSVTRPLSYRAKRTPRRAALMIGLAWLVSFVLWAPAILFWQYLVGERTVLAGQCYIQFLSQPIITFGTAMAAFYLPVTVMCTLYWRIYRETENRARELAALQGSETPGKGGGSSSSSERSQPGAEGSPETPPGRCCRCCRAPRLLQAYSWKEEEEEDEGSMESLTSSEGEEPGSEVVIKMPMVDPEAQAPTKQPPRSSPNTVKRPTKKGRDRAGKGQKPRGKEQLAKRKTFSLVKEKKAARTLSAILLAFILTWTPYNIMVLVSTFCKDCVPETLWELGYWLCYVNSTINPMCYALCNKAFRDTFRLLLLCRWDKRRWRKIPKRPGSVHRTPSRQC
Gonadotropin-releasing hormone receptor (Homo sapiens), sequence (P30968 whole entry, looked up): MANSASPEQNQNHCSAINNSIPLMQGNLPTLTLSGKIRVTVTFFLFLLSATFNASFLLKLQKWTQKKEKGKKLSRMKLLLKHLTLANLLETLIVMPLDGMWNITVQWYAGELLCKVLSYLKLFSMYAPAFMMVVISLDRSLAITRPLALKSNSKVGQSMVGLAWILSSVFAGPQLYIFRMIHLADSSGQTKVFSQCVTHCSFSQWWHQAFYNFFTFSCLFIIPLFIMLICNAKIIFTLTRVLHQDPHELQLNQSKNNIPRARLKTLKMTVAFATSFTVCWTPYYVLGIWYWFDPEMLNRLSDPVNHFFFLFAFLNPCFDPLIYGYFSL
KiSS-1 receptor (Homo sapiens), sequence (Q969F8 whole entry, looked up): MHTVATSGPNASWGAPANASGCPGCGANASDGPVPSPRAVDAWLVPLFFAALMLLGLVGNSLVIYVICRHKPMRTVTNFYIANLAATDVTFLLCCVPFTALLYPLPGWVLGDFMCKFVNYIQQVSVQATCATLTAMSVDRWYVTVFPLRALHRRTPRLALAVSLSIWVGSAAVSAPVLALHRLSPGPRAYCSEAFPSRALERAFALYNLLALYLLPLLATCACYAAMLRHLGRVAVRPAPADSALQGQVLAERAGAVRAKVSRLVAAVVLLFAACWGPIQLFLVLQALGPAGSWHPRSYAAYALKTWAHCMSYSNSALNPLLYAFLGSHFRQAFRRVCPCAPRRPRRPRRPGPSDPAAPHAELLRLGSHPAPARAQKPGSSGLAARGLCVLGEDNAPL

`CNC(=O)Oc1cccc2ccccc12`: the Potency entry in test [1], in [2], in test [3], in [5], in test [6] and in test [7] was “inactive” throughout. In addition, the Potency entry in test [8], in [9], in test [10], in [11], in test [12] and in test [13] was “inactive” throughout. The Potency entry in test [14], in test [15], in test [16], in [17] and in test [18] was “inactive” throughout. The Potency in test [4] was 32.4 µM (active).

Consider `O=[N+]([O-])O`, for which the Potency result in [19], in test [1], in [2], in [5], in test [6] and in test [7] was “inactive” each time. Further, the Potency entry in [9], in test [10], in [11], in test [12], in [13] and in test [14] was “inactive” in each case. Further, the Potency result in test [15], in test [16], in test [17] and in test [18] was “inactive” in each case.

Regarding `S=c1[nH]c2ccccc2[nH]1`, the Potency result in test [19], in [1], in test [3], in test [4], in test [5] and in test [6] was “inactive” throughout. Also, the Potency entry in test [7], in [8], in test [9], in [10], in test [11] and in test [12] was “inactive” each time. Moreover, the Potency entry in [13], in test [14], in [15], in test [17] and in test [18] was “inactive” throughout.

On to `CCC(=O)Nc1ccc(Cl)c(Cl)c1`, for which the Potency result in test [20], in [19], in test [1], in test [2], in test [3] and in test [4] was “inactive” in each case. Besides, the Potency result in test [5], in test [6], in [7], in [8], in test [9] and in test [10] was “inactive” each time. Besides, the Potency entry in test [11], in [12], in [13], in test [14], in [15] and in test [16] was “inactive” throughout. Further, the Potency result in test [17] and in [18] was “inactive” each time.

As to `O=S(=O)(O)O`, the Potency result in test [19], in test [1], in test [2], in test [5], in test [6] and in test [7] was “inactive” throughout. For the same compound, the Potency result in [9], in test [11], in [12], in test [13], in test [14] and in test [15] was “inactive” in each case. Also, the Potency result in test [16] and in test [18] was “inactive” in each case.

As to `CCOP(=S)(OCC)Oc1cc(C)nc(C(C)C)n1`, the Potency result in test [20], in test [19], in test [1], in test [2], in test [3] and in [5] was “inactive” each time. Besides, the Potency entry in test [6], in test [7], in test [8], in test [9], in test [10] and in test [11] was “inactive” in each case. The Potency result in test [12], in [13], in test [14], in test [15], in test [16] and in test [17] was “inactive” each time. In addition, the Potency entry in test [18] is “inactive”.

Regarding `Nc1c(Br)cc([N+](=O)[O-])cc1[N+](=O)[O-]`, the Potency entry in test [20], in test [19], in [1], in [2], in test [4] and in [5] was “inactive” throughout. In addition, the Potency result in test [6], in test [7], in test [8], in [9], in [10] and in [11] was “inactive” throughout. Further, the Potency result in [12], in [13], in test [14], in test [15], in test [17] and in test [18] was “inactive” throughout.

Regarding `O=c1[nH]c(=O)[nH]c(=O)[nH]1`, the Potency result in [20], in [19], in [1], in test [2], in test [3] and in test [4] was “inactive” each time. Also, the Potency result in test [5], in test [6], in test [7], in [8], in test [9] and in test [10] was “inactive” throughout. In addition, the Potency result in test [11], in test [13], in [14], in [15], in test [16] and in test [17] was “inactive” throughout. Further, the Potency entry in test [18] was “inactive”.

These data come from PubChem BioAssay (Tox21).
